# Screening results: PubChem BioAssay, Johns Hopkins Ion Channel Center
# KCNQ2 inh: KCNQ2 (rat) channel inhibition | O88943 | 310,000 tested, 1.1% active | B-score at 10 µM | AID 2156 | CHO-K1 KCNQ2, FluxOR thallium flux, 20 min; stronger effect = lower value;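 active means fluorescence ratio B-score at most minus 3 library SDs, with starting brightness B-score within 2 library SDs, cut at about -5.5 in these data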
# Target sequence (O88943 whole entry, looked up): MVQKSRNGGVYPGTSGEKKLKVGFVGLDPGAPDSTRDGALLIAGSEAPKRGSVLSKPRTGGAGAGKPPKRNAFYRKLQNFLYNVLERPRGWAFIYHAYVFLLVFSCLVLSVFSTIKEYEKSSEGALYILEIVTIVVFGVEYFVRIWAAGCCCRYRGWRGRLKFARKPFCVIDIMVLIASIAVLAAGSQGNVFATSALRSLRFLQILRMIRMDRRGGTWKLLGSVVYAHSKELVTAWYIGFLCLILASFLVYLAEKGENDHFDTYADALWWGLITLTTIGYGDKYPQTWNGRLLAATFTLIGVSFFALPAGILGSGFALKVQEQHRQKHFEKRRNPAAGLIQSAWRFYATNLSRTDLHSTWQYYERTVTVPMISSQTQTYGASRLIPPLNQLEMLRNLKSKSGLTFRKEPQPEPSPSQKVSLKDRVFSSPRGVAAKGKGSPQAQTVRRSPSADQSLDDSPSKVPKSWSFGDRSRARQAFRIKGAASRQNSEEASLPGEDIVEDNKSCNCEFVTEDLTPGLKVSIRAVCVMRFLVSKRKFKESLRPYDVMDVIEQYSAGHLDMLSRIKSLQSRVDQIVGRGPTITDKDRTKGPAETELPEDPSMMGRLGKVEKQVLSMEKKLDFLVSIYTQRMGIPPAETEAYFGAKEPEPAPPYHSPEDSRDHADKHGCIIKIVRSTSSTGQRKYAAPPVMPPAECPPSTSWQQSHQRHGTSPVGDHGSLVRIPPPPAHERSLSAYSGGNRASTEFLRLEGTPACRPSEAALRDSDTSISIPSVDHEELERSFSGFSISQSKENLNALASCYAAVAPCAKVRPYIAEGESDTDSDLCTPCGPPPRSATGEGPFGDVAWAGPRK
# KCNQ2 enhance: KCNQ2 (rat) channel potentiation; 310,000 tested, 0.54% active; AID 2239; CHO-K1 KCNQ2, FluxOR thallium flux fluorescence; stronger effect = higher value; O88943; B-score at 10 µM;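 active means fluorescence ratio B-score at least 3 SD of library B-scores, with initial fluorescence B-score within 3 of them, cut at about 5.3 in these data; same plate scores as AID 2156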;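 further: B-score of peak minus minimum over baseline fluorescence ratio after K+ and Tl+ stimulus; positive B-score means potentiation of KCNQ2 with more thallium influx and brighter signal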
# Starred values were filed as active, the others as inactive; i = inactive; · = no result shown. Rows were chosen to be rich in hits. Some 1.6% of all compounds tested hit in one or more screens of this group.
SMILES,KCNQ2 inh,KCNQ2 enhance
CC(/C=N/NC(=O)c1ccccc1F)c1ccccc1 (centres undefined),i,0.73
CC(=O)NC(Cc1c[nH]c2ccccc12)C(=O)OCC(=O)Nc1cc(C)on1 (centres undefined),i,0.63
CCN(CC)CCCn1c2c(c(SCC(=O)N3CCc4ccccc43)nc1=O)CCC2,i,0.93
CCCCC(OC(=O)CN1C(=O)COc2ccccc21)C(=O)NC1CCCCC1 (centres undefined),i,·
C=CCOC(=O)C1=C(C)NC(SC)=C(C#N)C1c1ccc(OCC)cc1 (centres undefined),i,·
O=C(O)c1ccc(NCCC2=CCCCC2)c([N+](=O)[O-])c1,i,0.83
COc1ccc(NS(=O)(=O)c2ccc(/C=C/C(=O)O)cc2)cc1S(=O)(=O)N1CCOCC1,i,·
COC(=O)CCC(=O)NNC(=O)Cc1ccccc1,i,0.26
O=C(c1cccn2c(=O)c3ccc(Cl)cc3nc12)N1CCN(Cc2ccc3c(c2)OCO3)CC1,-5.8*,-5.8
Cc1ccc(NC(=O)CN(Cc2ccco2)Cc2ccccc2O)cc1C,-5.8*,-5.8
Cn1nc(C(F)(F)F)c(/C=N/OC(=O)c2ccccc2Cl)c1SCc1ccccc1Cl,-6*,-6
O=C(CN1C(=O)COc2ccccc21)NC1CCCC1,i,3
COc1ccc(C(=O)NCc2nnc(SCC(=O)Nc3cc(C)on3)o2)cc1OC,i,·
COc1cccc(/C=N/n2c(SC)nnc2-c2ccccc2)c1OC,i,·
CN1CCN(S(=O)(=O)c2cccs2)CC1,i,0.11
Cc1c(Cl)cccc1NC(=O)CNc1cccc(C(F)(F)F)c1,-6*,-6
FC(F)(F)c1nnc(Nc2ccc(Cl)cc2)s1,i,3.1
Cc1ccc(NC(=O)c2ccc(OC(=O)c3ccco3)cc2)cc1,i,·
CCN1CCN(CCNC(=O)c2ccc3c(c2)N(Cc2ccc(F)cc2)C(=O)/C(=C/c2ccccc2)S3)CC1,-6.5*,-6.5
Cc1ccc(S(=O)(=O)N2c3cc(C)ccc3OCC2C(C)(C)C)cc1 (centres undefined),-6.2*,-6.2
CC1CCCN(C(=O)CCCn2c(=S)[nH]c3ccccc3c2=O)C1 (centres undefined),i,0.36
O=C(Cn1ncc2c3ccccc3n(Cc3ccccc3)c2c1=O)NC1CCCC1,i,·
CC1(C)CC(NC(=O)c2cccc([N+](=O)[O-])c2)CC(C)(C)N1,i,1.2
Cc1ccc(C(C)NC(=O)c2ccncc2)cc1C (centres undefined),i,1
O=Nc1c(O)n(Cc2ccc(Cl)cc2Cl)c2ccccc12,-8*,-8
SMILES,KCNQ2 inh,KCNQ2 enhance
COc1cccc(CN(C)C(=O)c2cc(COc3ccc4ncccc4c3)on2)c1,-7.5*,-7.5
O=C(NC1=C(NC2CCS(=O)(=O)C2)C(=O)c2ccccc2C1=O)c1ccccc1 (centres undefined),i,6.2*
O=C(CSc1ncnc2c1cnn2CCc1ccccc1)Nc1cccc(C(F)(F)F)c1,-6.7*,-6.7
C=CCOC(=O)/C=C/C(=O)NC(N)=O,i,·
O=C(O)CCc1ccc(-c2ccc(F)cc2)n1CC(=O)O,i,·
CCN(CC)c1ccc(NC(=O)c2ccco2)cc1,i,2.4
CNc1nc(-c2cccs2)cc(C(F)(F)F)c1C#N,i,1.6
Cc1c(N=Cc2cccs2)c(=O)n(-c2ccccc2)n1C,i,·
O=C(N/N=C/C(Br)=C\c1ccccc1)c1cccs1,i,·
CCOc1cc(NC(=S)Nc2ccccc2OC)c(OCC)cc1NC(=O)c1ccccc1C,-5.7*,-5.7
COc1ccccc1C(c1nnnn1CCc1ccccc1)N1CCN(c2ccccc2)CC1 (centres undefined),i,·
CCc1ccc(NC(=O)[C@H](C)NC(=O)C2CCN(C(=O)[C@@H](N)C(C)C)CC2)cc1,i,0.58
O=C(C1COc2ccccc2O1)N1CCN(c2ccccc2Cl)CC1 (centres undefined),-7.4*,-7.4
C=CCOC(=O)C1=C(C)NC(SCC(=O)OCC)=C(C#N)C1c1ccc(O)c(OC)c1 (centres undefined),-8.1*,-8.1
CCCN(CCC)C(C(=O)Nc1cccc(OC)c1)c1ccccc1 (centres undefined),-5.9*,-5.9
Cc1ccc(C(=O)C(C)OC(=O)Cc2c[nH]c3ccccc23)cc1 (centres undefined),i,·
O=C(c1ccc(-n2cccc2)cc1)N1CCCCC1,i,·
C[C@@H]1NC(=O)N(c2ccc(F)cc2)C1=O,i,1.4
O=C(Nc1ccc2[nH]c(=S)sc2c1)c1ccccc1,i,16*
Cc1cc(C(=O)CSc2nc3ccc(Cl)cc3[nH]2)c(C)n1C,-6.3*,-6.3
O=C(Nc1cccc([N+](=O)[O-])c1)N1CCCCCC1,i,·
COc1ccc(S(=O)(=O)N(CC(N)=O)C2CCCCC2)cc1Cl,-5.7*,-5.7
Cn1c(N)c(C(=O)Nc2ccc(-c3ccccc3)cc2)sc1=S,i,·
CC(C)OC(=O)c1cccc(C(=O)Nc2cccc(NC(=O)c3cccc(C(=O)OC(C)C)n3)n2)n1,i,·
CCCCSCCCNC(=O)Nc1ccc(CC)cc1,i,5.6*
SMILES,KCNQ2 inh,KCNQ2 enhance
COc1nnc(-c2ccc(N3CCCCC3)c(NC(=O)C3CCCCC3)c2)c2ccccc12,-6.2*,-6.2
CCn1cnc2sc(C(=O)Nc3ccccc3OC)c(C)c2c1=O,i,·
COCC(=O)Nc1ccc(C)c(Cl)c1,i,2.1
CC1(C)CC(NC(=S)NCc2ccc3c(c2)OCO3)CC(C)(C)N1,i,1.1
COc1ccccc1NC(=O)C1CCCN(S(=O)(=O)c2c(C)noc2C)C1 (centres undefined),i,·
CCn1c(=O)c2cc(C(=O)N(C)c3cc(C)ccc3OC)sc2c2ccccc21,-6.4*,-6.4
O=C(Nc1cccc(C(F)(F)F)c1)Oc1ccc(Cl)c2cccnc12,i,5.7*
COc1ccc2c(c1OC)C(=O)N(c1ccc(OCc3ccccc3)cc1)C2=O,i,0.84
Cc1noc(C)c1CSc1nc2[nH]ncc2c(=O)n1-c1ccccc1,i,·
CC(=O)Cn1cnc2scc(-c3ccc(C)c(C)c3)c2c1=O,i,1.3
O=C(NN=C(Cc1ccccc1)Cc1ccccc1)c1ccc(F)cc1,-5.6*,-5.6
COc1ccc(-n2c(SCC(=O)N/N=C(\C)c3cccnc3)nc3ccccc3c2=O)cc1,i,1.2
CC(C)(C)OC(=O)N1CCC[C@H]1c1nnc(SC/C=C/c2ccccc2)o1,i,·
COC(=O)C1=CN(c2ccc(OC)cc2)C=C(C(=O)OC)C1c1ccc([N+](=O)[O-])cc1,-5.6*,-5.6
COc1ccc(NC(=O)COc2nc3ccccc3nc2N2CCOCC2)c(OC)c1,i,0.23
CCC(C)NC(=O)C1CCN(S(=O)(=O)c2ccc(Br)s2)CC1 (centres undefined),i,0.77
COc1ccc(C)cc1S(=O)(=O)N(CC(=O)N1CCCC1)c1ccccc1,i,0.05
CCOc1cccc(CN2CCCC(CNC(=O)c3cccc(OC)c3OC)C2)c1 (centres undefined),i,·
Brc1cccc(CSc2nnc(-c3ccncc3)o2)c1,i,·
COc1ccc(CNc2nc(NCc3ccc(OC)cc3)n(C(C)=O)n2)cc1,i,·
CC(C)CN(CC(C)C)S(=O)(=O)N1CCC(C(=O)NCc2ccc3c(c2)OCO3)CC1,i,4.8
CC(C)c1ccc(C(=O)NCCCN2CCOCC2)cc1,i,·
O=C(O)c1cc(-c2ccccc2)nn1CC1CC(c2cccnc2)=NO1 (centres undefined),i,1.3
